# Measured values from PubChem BioAssay (Tox21).
# Values joined by “and” are separate entries in the source; they are usually repeats but may differ in a detail not shown here. Identical values can stand only once. Inconclusive results are not listed. Some structures have more than one record in an assay (separate samples or runs), and their calls can disagree. Active and inactive are the calls of the source. Calls follow the shape of the dose curve; as a rule, active = well fitted cell-killing curve with a large enough effect in the repeat runs; inconclusive = weak or mixed curves; inactive = no such curve, though single readings can be large or run the other way.
# Assay: qHTS assay for identifying genotoxic compounds that show differential cytotoxicity against isogenic chicken DT40 cell lines with known DNA damage response pathways - Rad54/Ku70 mutant cell line (AID 743015); also: nearly all actives have a fitted effect of over 60% in size
# Settings: DT40 Rad54/Ku70 mutant viability, CellTiter-Glo, 40 h; series mostly up to 66.8 µM; activity change, negative = cytotoxicity: at the top concentration
# Text: National Center for Advancing Translational Sciences [NCATS]
# NIH Chemical Genomics Center [NCGC]
# U.S. Environmental Protection Agency [EPA]
# National Institutes of Environmental Health Sciences [NIEHS]
# National Toxicology Program [NTP]
# U.S. Food and Drug Administration [FDA]
# DNA repair pathways play a critical role in cellular homeostasis by repairing DNA damage induced by endogenous processes and xenobiotics. Isogenic chicken DT40 cell lines deficient in different DNA repair pathways can be used to identify genotoxic compounds and aid in characterizing the nature of the DNA damage induced. Two DNA repair-deficient cell lines with disrupted genes, Rad54/Ku70 or Rev3, were used to screen the Tox21 10K compound library. Possible genotoxicity was based on the presence of a significant increase in cytotoxicity in one or more of the DNA repair-deficient cell lines compared to that observed in the parental DNA repair-proficient cell line. CellTiter Glo viability assay (Promega, Madison, WI) was used to measure cell viability in these cells after compound treatment. This assay includes the data from the Rad54/Ku70 mutant cell line.
# Tox21 Assay Protocol Summary:
# 300 DT40 mutant cells in 5 uL/well were dispensed into white, solid-bottom 1536-well plates using a Multidrop Combi (ThermoFisher Scientific, Waltham, MA) dispenser. After the assay plates were incubated at 37 C/5% CO2 for approximately 0.5 hour, 23 nL of compounds dissolved in DMSO, positive controls or DMSO only was transferred into the assay plate by a pintool work station (Kalypsys, San Diego, CA). The assay plates were incubated at 37 C/5% CO2 for 40 hours. After 5 uL per well of CellTiter-Glo reagent was added into each well of the assay plates, the plates were incubated for 30 min at room temperature and the luminescence intensity of the plates was measured using a ViewLux (PerkinElmer, Shelton, CT) plate reader.
# % is scaled to controls: 0 for no effect and ±100 for the full control effect; potency is read from the fitted curve at half-maximal effect.
SMILES,"activity change, negative = cytotoxicity",Potency
CN1CCN(c2c(F)cc3c(=O)c(C(=O)O)cn4c3c2OCN4C)CC1,0.949% (inactive),
CC(C)(C)C(=O)O,0.586% [at 95.1 µM] (inactive),
C[N+](C)(C)CCOC(N)=O,7.72% (inactive),
CC[C@H](NC(=O)c1cc(F)ccc1NS(=O)(=O)c1cccc2cccnc12)c1ccccc1,,64.9 µM (active)
[O]=[Bi],2.55% [at 8.55 µM] (inactive),
CCn1cc(C(=O)O)c(=O)c2cc(F)c(N3CCNCC3)nc21,1.86% [at 30.7 µM] (inactive),
O=C(N[C@@H](c1ccccc1)[C@@H]1CCCCN1)c1cccc(C(F)(F)F)c1Cl,,15.4 µM (active)
NC(=O)Nc1ccc(Cl)cc1,7.26% (inactive),
CCCCC(=O)O[C@]1(C(=O)CO)[C@@H](C)C[C@H]2[C@@H]3CCC4=CC(=O)C=C[C@]4(C)[C@@]3(F)[C@@H](O)C[C@@]21C,,24.3 µM (active)
CC1=C(C=O)C(C)(C)CCC1,4.34% (inactive),
CC(C)CCCCCOC(=O)CCCCC(=O)OCCCCCC(C)C,,61.1 µM (active)
CC(CCO)CCc1ccccc1 (stereo not given),-19.9% (inactive),
CCc1nn(CCCN2CCN(c3cccc(Cl)c3)CC2)c(=O)n1CCOc1ccccc1,,5.96 µM (active) and 13.3 µM (active)
CC1=CC(=O)CC(C)(C)C1(O)/C=C/C(C)=C\C(=O)O (stereo not given),-15.5% (inactive),
Cc1ccc(Nc2nccc(N(C)c3ccc4c(C)n(C)nc4c3)n2)cc1S(N)(=O)=O,,10.6 µM (active)
COc1ccc(CCC(=O)c2c(O)cc(O[C@@H]3O[C@H](CO)[C@@H](O)[C@H](O)[C@H]3O[C@@H]3O[C@@H](C)[C@H](O)[C@@H](O)[C@H]3O)cc2O)cc1O,2.99% (inactive),
CCCCCCCCCCCC[N+](C)(C)CC(=O)[O-],,61.1 µM (active)
Nc1ccc(S(=O)(=O)O)c(N)c1,1.66% (inactive),
CC(N)CN (stereo not given),11.3% [at 95.1 µM] (inactive),
CCCCC1C(=O)N(c2ccccc2)N(c2ccc(O)cc2)C1=O (stereo not given),,5.07 µM (active)

SMILES,"activity change, negative = cytotoxicity",Potency
N#C[C@@H]1C[C@@H]2C[C@@H]2N1C(=O)[C@@H](N)C12CC3CC(CC(O)(C3)C1)C2,5.4% (inactive),
CC(C)C(=O)O,7.8% (inactive),
COC(=O)Nc1nc2ccc(C(=O)c3cccs3)cc2[nH]1,,0.237 µM (active)
NC(=O)Nc1ccc(Cl)c(Cl)c1,,60.9 µM (active)
Cc1cc(O)c(C(C)C)cc1Cl,,inactive and 48.6 µM (active)
NC(=O)N(O)[C@@H]1COc2cc(OCc3ccccc3)ccc21,,61.1 µM (active)
CCC(C)(O)CCC=C(C)C (stereo not given),14.8% (inactive),
CCC(Cc1ccccc1)(C(=O)c1ccc(N2CCOCC2)cc1)N(C)C (stereo not given),,9.69 µM (active)
OC(CCCN1CCCCC1)(c1ccccc1)c1ccccc1,,29.8 µM (active)
Cc1oc(C)c(C(=O)Nc2ccccc2)c1C,,13.7 µM (active)
CCCCN(CCCC)CCCOC(=O)c1ccc(N)cc1,,4.52 µM (active)
C[N+]1(C)CCC(=C(c2ccccc2)c2ccccc2)CC1,-1.31% [at 30.7 µM] (inactive),
CCCC(=O)O[C@]1(C(=O)COC(=O)CC)CC[C@H]2[C@@H]3CCC4=CC(=O)CC[C@]4(C)[C@H]3[C@@H](O)C[C@@]21C,10.2% (inactive),
CNCCCC1c2ccccc2C=Cc2ccccc21,,11.4 µM (active)
CC(C)(C)CC(C)(C)c1ccc(OCCO)cc1,,5.96 µM (active) and 9.63 µM (active)
Cc1ccnc2ccccc12,-3.36% (inactive),
OCCSc1ccccc1,-21.7% (inactive),
CCCCC(CC)C(=O)OCCOCCOCCOCCOC(=O)C(CC)CCCC (stereo not given),,30.6 µM (active)
CC(C)C(OC(=O)c1ccccc1)C(C)(C)COC(=O)c1ccccc1 (stereo not given),,24.3 µM (active)
CO[Si](C)(OC)OC,-0.83% (inactive),
